The entries come from a sample that favours hits as a whole.
Pf Dd2 growth: Plasmodium falciparum Dd2 growth inhibition; P. falciparum Dd2 growth, SYBR Green, 72 h; 4.3% of 120,000 active; Potency, µM (highest dose often 28.9 µM), hits mostly inhibitors; active = well fitted inhibition curve with a large enough effect; note: nearly all actives have a fitted effect of over 65% in size
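Infected erythrocytes (Dd2, 0.3% parasitemia, 2.5% hematocrit final) are added to compound in RPMI-1640/Albumax II medium, grown 72 h at 37C in low oxygen, then lysed with saponin/Triton-X containing SYBR Green and read by fluorescence.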
Numbers stand for hits; 0 = inactive; ! = a repeat was not active; [ ] = another dose, or the depositor's remark.

SMILES | Pf Dd2 growth
C1=C(c2cc(-c3cccc4cn[nH]c34)cn3cncc23)CCOC1 | 0
CC(C)c1ccc(CC(=O)N2CCCc3ncc(C(=O)Nc4cccc(C(F)(F)F)c4)cc32)cc1 | 0
CCOCCN1C(=O)COC[C@@H]1[C@H](O)c1ccc(NC(=O)C2CCCCC2)cc1 | 0
CCc1noc(-c2cn(C3CCN(C(=O)c4ccc(C)c(F)c4)CC3)nn2)n1 | 0
O=C(Cn1ccn2nc(-c3ccc(F)cc3)c(CO)c2c1=O)Nc1cccc(Br)c1 | 0
COc1cc2c(cc1OC)C(CNC(=O)c1ccc(Cl)cc1)N(C(=O)Nc1cccc(F)c1)CC2 (stereo not drawn) | 0
CCCn1cc(S(=O)(=O)c2cc(C)ccc2C)c(=O)c2cc(F)c(N3CCOCC3)cc21 | 0
O=C(c1cn(Cc2ccc(Cl)cc2)nn1)N1CCCC(OCc2cccnc2)C1 (stereo not drawn) | 0
CN1CCN(C(=O)Cc2c[nH]c3ncc(-c4ccccc4F)cc23)CC1 | 0
Cc1ccc(NC(=O)Cn2c(-c3cccc(Cl)c3)nc(C)c(CCO)c2=O)cc1 | 0
O=C(CCc1conc1-c1ccccc1)N1CCN(c2ccccc2Cl)CC1 | 0
COc1ccc(-c2cc(N3CCC(NC(=O)c4cc(C)cc(C)c4)C3)n[nH]2)cc1 (stereo not drawn) | 0
COCC(=O)NC[C@H]1OC[C@@H](NC2CCCCC2)[C@@H]1O | 0
CCc1ccc(NC(=O)CSc2nc(-c3cccc(OC)c3)nc3c2Cc2c(CO)cnc(C)c2O3)cc1 | 3.5µM
O=C(c1nc(-c2cccc(C(F)(F)F)c2)c2ccccn12)N1CCOCC1 | 0
CC1=C[C@@H](CNS(=O)(=O)c2cccc(C#N)c2)[C@H](C(C)C)C[C@H]1CC(=O)NCc1cccnc1 | 0
CCc1cccc2c(C(CC(=O)NCC(C)C)c3cccc([N+](=O)[O-])c3)c[nH]c12 (stereo not drawn) | 0
CCc1nc(-c2c3n(c(=O)n(CC(=O)Nc4cc(C)ccc4OC)c2=O)CCCC3)no1 | 0
COc1cccc(CN2CC[C@H]3COC(=O)N3c3ccc(OC)cc3C2)c1 | 0
CN(C)C(=O)c1cccnc1OC1CCNCC1 | 0
COc1ccc(-c2cc(-c3c(C)noc3C)c3cncn3c2)cc1OC | 7.08µM
CC(=O)NC[C@H]1CCN(S(=O)(=O)c2ccc(C#N)cc2)C[C@H]1N(C)C | 0
COc1ccc(NC(=O)c2c(OC)cc(=O)n3c2CCCC3)c(C)c1 | 0
CC(C)c1nc2c(c(-c3ccc(Cl)cc3)n1)CCN(Cc1cccc3ccccc13)CC2 | 11µM
CCOC(=O)C1=C(C)N=C2SC=C(CC(=O)NCCc3cccs3)N2C1c1ccccc1F (stereo not drawn) | 0
SMILES | Pf Dd2 growth
CCCc1noc(-c2ccn3c(CNC(=O)c4ccc(F)cc4Cl)nnc3c2)n1 | 3.5µM
COc1ccc(OC2CN(C(=O)c3ccccc3F)C2)cc1 | 0
O=C(CCS(=O)(=O)c1cc2c3c(c1)CCN3C(=O)CC2)NCc1ccc(Cl)cc1 | 0
O=C(N[C@H]1CCN2C(=O)c3ccccc3NC(=O)[C@@H]2C1)C1CCCC1 | 0
O=C(NCc1cccs1)C1CN(c2ccccc2)C(=O)N1 (stereo not drawn) | 0
O=C1NCc2ccccc2CC12CCN(Cc1ccc([N+](=O)[O-])cc1)C2 (stereo not drawn) | 0
Cc1cn2nc(C(=O)Nc3ccc(N(C)C)cc3)cc2c(N(C)Cc2ccccc2)n1 | 0.79µM
COc1ccccc1CN1CCc2nc(C(=O)Nc3ccc(Cl)cc3)oc2CC1 | 0
CCN1c2cc(C(=O)Nc3cccc(SC)c3)ccc2C(=O)N2CCCCCC21 (stereo not drawn) | 6.3µM
O=c1n(-c2ccc(C(F)(F)F)cc2)nc2n1CCN([S+](=O)([O-])c1cccc(C(F)(F)F)c1)C2 | 0
Cc1cc(Cl)ccc1OCC(=O)N1[C@@H]2CC[C@H]1CC(NC(=O)c1ccc(F)cc1)C2 (stereo partly drawn) | 0
Cc1cn2nc(C(=O)Nc3ccc(C(F)(F)F)cc3)cc2c(N2CCSCC2)n1 | 0
O=C(c1ccc2c(c1)N(Cc1cccc(Cl)c1)C(=O)c1ccccc1S2(=O)=O)N1CCCCCC1 | 0
CCNC(=O)CCc1c(C)nn(-c2ccc(F)cc2)c1Oc1ccccc1C | 0
Nc1nnnn1CC(=O)NCc1cccnc1Oc1ccc(F)cc1F | 0
CN(CC1CCOC1)C(=O)Nc1ccc(F)cc1 (stereo not drawn) | 0[5.79 µM]
Cc1ccc(C(=O)N(C)CC2CCOCC2)cc1F | 0
COc1cc(C)ccc1OCCSc1nc2ccc(NC(=O)c3ccco3)cc2s1 | 4.47µM
CCc1nc2c(c(-c3ccc(OC)cc3)n1)CCN(C(=O)c1ccc(OC)cc1)CC2 | 0
CN1CCC(OC2CCN(C(=O)C(C)(C)C)CC2)CC1 | 0
CCc1ccc(-c2cn3c(n2)sc2cc(C(=O)NCC(C)c4ccccc4)ccc23)cc1 (stereo not drawn) | 0
CN(C)C[C@@H]1CN(S(C)(=O)=O)C[C@H]1NC(=O)CC1=CCCCC1 | 0
Cc1cccc(C)c1NC(=O)Cn1cccc1-c1nc(-c2ccc(F)cc2)no1 | 0
CCc1ccc(-n2c(N3CCN(c4cccc(C)c4C)CC3)nc3ccccc3c2=O)cc1 | 11µM
CC1(CNCc2ccccc2)COc2ccc(C(=O)Nc3cccnc3)cc2N1 (stereo not drawn) | 0
SMILES | Pf Dd2 growth
O=C(Cc1ccccc1)NCC1CN(Cc2ccncc2Cl)CC12CN(c1ccccc1)C2 (stereo not drawn) | 11.2µM
Oc1ccc(-c2nc(C3CC3)nc3c2CN(Cc2ccccc2C(F)(F)F)CC3)cc1 | 2.51µM!
CCC(=O)N[C@@H]1CN(Cc2ccccc2)C[C@H]1CN(C)C | 0
COc1cc(CNCCc2ccccc2C)ccc1OCC(O)CN1CCOCC1 (stereo not drawn) | 11µM
CN(C)c1nc2c(c(=O)[nH]1)CCN(Cc1cc(F)cc(F)c1)CC2 | 0[5.79 µM]
Cc1cccc(NC(=O)Cn2c(=O)n(Cc3ccc(C(=O)NCc4ccc5c(c4)OCO5)cc3)c(=O)c3ccccc32)c1 | 3.98µM
Cc1ccc(N2CC(c3noc(-c4ccccc4C)n3)CC2=O)cc1 (stereo not drawn) | 0
COc1ccc(NC(=O)c2ccc(-c3nc(CSc4ccccc4)c(C)o3)cc2)cc1OC | 0
O=C(NCCn1ccn2nc(-c3ccc(F)cc3)cc2c1=O)c1ccc2c(c1)OCO2 | 0
O=C(NCc1ccncc1)C1CN(Cc2ccoc2)CC12CCOCC2 (stereo not drawn) | 0
CN(C)C(=O)c1cc2c(s1)CCC(C(=O)N1CCN(c3cccc(Cl)c3)CC1)C2 (stereo not drawn) | 5µM
O=C(c1nc(-c2ccc(F)cc2)c2cnccn12)N1CCN(c2ncccn2)CC1 | 0
COc1ccc(NC(=O)CCNS(=O)(=O)c2cccc3nsnc23)cc1 | 0
COc1cc2c(cc1OC)C(CNC(=O)C1CC1)N(C(=O)NC(C)C)CC2 (stereo not drawn) | 0

Screening results deposited in PubChem BioAssay by National Center for Advancing Translational Sciences (NCATS).
